# Screens: PubChem, National Center for Advancing Translational Sciences (NCATS)
# Sampled rows, rich in hits. Any-hit rate of the full collection: about 3.7%.
# Nrf2 ARE act: activates Nrf2 signaling; Potency, µM (titrated, usually from 46.1 µM), usual class: activators; 410,000 tested, 0.31% active; AREc32 ARE-luciferase reporter (MCF7-derived line), luminescence, 24 h; further: nearly all actives have a fitted effect of over 65% in size
#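 Quantitative high-throughput format: AREc32 reporter cells, 1000 per well, received compound by pin transfer and were incubated 24 hr at 37 deg C, 5% CO2, before Steady-Glo luminescence detection.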
# ELG1 DNA repair: ELG1-dependent DNA repair inhibition; HEK293T ELG1-luciferase reporter, luminescence, 16 h; DNA damage induced by 5-fluorouridine; Potency, µM (titrated, usually from 46.1 µM), hits mostly inhibitors; 330,000 tested, 2.3% active; further: nearly all actives have a fitted effect of over 55% in size
#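 DMSO vehicle served as the neutral condition. Each well held 2,000 cells given 5-fluorouridine plus compound; after 16 hr at 37 °C/5% CO2, ONE-Glo was added and luciferase measured 30 min later.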
# Nrf2 inh: inhibitors of Nrf2 signaling | 360,000 tested, 2.1% active | Potency, µM (doses to about 46 µM), hits mostly inhibitors | AID 504444 | A549 ARE-Fluc reporter, luciferase luminescence, 18-24 h; further: nearly all actives have a fitted effect of over 60% in size
#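 In this cell-based qHTS, ARE-driven firefly luciferase in A549 cells reports Nrf2 activity; the luminescent signal after BugLite lysis is the measured value, with a prior CellTiter-Fluor read for cell health.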
# A549 tox: kills or reduces viability of A549 cells in Nrf2 counter-screen; A549 ARE-Fluc cells, CellTiter-Fluor viability, 18-24 h; Potency, µM (doses to about 46 µM), hits mostly inhibitors; 390,000 tested, 0.16% active
#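 A549 ARE-Fluc cells in 5% FBS OPTI-MEM, 5000 cells/well, rested 2 h then exposed to compounds in concentration-response for 18-24 h at 37 °C. Viability by CellTiter-Fluor fluorescence (Ex 405/Em 525) after 30 min; luciferase luminescence (BugLite, 15 min, RT) read afterwards.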
# Numbers stand for hits; . = inactive; ? = inconclusive; / = not tested or not shown; [ ] = remark or other dose. The call rests on the fitted dose curve; in most records, active means well fitted curve in the direction sought with a large enough effect; inconclusive means small, poorly fitted or top-dose-only effect, or another doubt; inactive means no such curve, though single readings can be large; an effect the other way counts as inactive or inconclusive.
SMILES,Nrf2 ARE act,ELG1 DNA repair,Nrf2 inh,A549 tox
O=C(CSc1nnc(-c2ccc(Br)cc2)o1)N1CCN(C(=O)c2ccco2)CC1,.,23µM,?,.
O=C(O)c1ccc(NC(=O)c2cccc(S(=O)(=O)Nc3ccc(C(=O)O)cc3)c2)cc1,.,.,.,.
O=[N+]([O-])c1ccc(Nc2nc(N/N=C/c3cccc(F)c3)nc(N3CCCC3)n2)cc1,.,4.6µM,?,.
CCCn1nc(C(=O)Nc2cccc(S(=O)(=O)N3CCOCC3)c2)c2ccccc2c1=O,.,/,/,/
CCCCC(=O)Nc1nc(C)c(-c2csc(Nc3cc(OC)ccc3OC)n2)s1,.,18µM,.,.
COc1ccccc1C(=O)N(C)c1nnc(-c2ccccc2)s1,.,?,.,.
CC1CCCC(C)N1C(=O)COC(=O)Cc1c[nH]c2ccccc12 (stereo not given),.,.,.,.
COC(=O)c1nn(-c2ccccc2)c(Sc2ccc(Br)cc2)c1/C=N/O,.,?,?,.
CCNC(=S)N1CCN(CC)CC1,.,.,.,.
Cc1ccc(NC(=O)Nc2ccccc2F)cc1S(=O)(=O)N1CCOCC1,.,20.6µM,.,.
N#Cc1nc(Cl)c(Cl)c(NN)c1Cl,.,.,.,.
CCn1c(N2CCN(S(=O)(=O)c3ccc(OC)cc3)CC2)nc2ccccc21,.[9.22 µM],?,20.6µM,.
Cc1ccc(N(C(C)C(=O)Nc2cc(Cl)ccc2Oc2ccccc2)S(C)(=O)=O)cc1 (stereo not given),.,.,21µM,.
Cc1ccc(-c2c(C#N)c(N)n(-c3ccccc3C)c(=O)c2C#N)cc1,.,/,/,/
Cc1c(N=Cc2c(O)n(Cc3ccco3)c(=O)c3ccccc23)c(=O)n(-c2ccccc2)n1C,.,23.1µM,?,?
CCc1nc2ccc(C(=O)NCc3cccs3)cn2c1N(CC)CCN(C)C,.,/,/,/
CC(=O)N1CCc2cc(S(=O)(=O)Nc3cccc(C(F)(F)F)c3)ccc21,.,?,9.2µM,.
COc1ccc(Cl)cc1NC(=O)NC1CCCCC1,.,.,.,.
O=C1OC(/C(=C\Nc2cc(Cl)ccc2O)[N+](=O)[O-])c2ccccc21 (stereo not given),11µM,?,?,.
O=C(Nc1cc(F)c(Br)cc1F)c1ccc(Cl)cc1,.,?,?,.
Cc1nccn1CCC(=O)Nc1ccc(Cl)cc1,.,.,.,.
COc1ccc(S(=O)(=O)N2CCCC(C(=O)NC3CC3)C2)cc1OC (stereo not given),.,.,.,.
CCc1ccc(NC(=O)N(CCN2CCOCC2)Cc2ccc3c(c2)CCCN3CC)cc1,.,?,?,16.4µM
CCOC(=O)c1cnc(-n2nc(C)cc2C)nc1Nc1cccc(C(=O)O)c1,.,?,.,.
Nc1cccc2nc3ccccc3cc12,.,23µM,?,.
SMILES,Nrf2 ARE act,ELG1 DNA repair,Nrf2 inh,A549 tox
CC(=O)Oc1ccc(/C=C2/Oc3ccccc3C2=O)cc1,?,?,.,.
Cc1c(Cl)cccc1NC(=S)C(=C([O-])c1ccc(Cl)s1)[n+]1ccccc1,.,/,.,.
CC1=Nc2cc(C(=O)N3CCCC3)ccc2Sc2c(C)ccc(C)c21,.,?,.,.
N=c1c(-c2nc3ccccc3[nH]2)cc(C(=O)c2cccs2)nn1-c1ccccc1,.,?,.,.
CC1(C)NC(=O)N(CC(=O)OCC(=O)Nc2cccc(S(N)(=O)=O)c2)C1=O,.,.,.,.
O=C(COC(=O)c1cc(=O)[nH]c2ccccc12)NCc1ccccc1Cl,.,.,.,.
CN(c1cccc(NC(=O)c2ccc(Cl)c(S(=O)(=O)N3CCOCC3)c2)c1)S(C)(=O)=O,.,23µM,?,.
Cc1nnc(SCC(=O)Nc2sccc2C#N)s1,.,.,.,.
COc1cccc(NS(=O)(=O)c2c(C)cc(C)cc2C)c1,.,.,.,.
O=C(O)CCCC(=O)Nc1ccc(C(=O)NCc2cccnc2)cc1,.,.,.,.
O=C(Nc1cccc(NC(=O)c2ccc([N+](=O)[O-])o2)c1)c1ccco1,?,12µM,.,.
Cc1cc(C)c(S(=O)(=O)NC2CC3CCC2C3)c(C)c1 (stereo not given),.,.,?,?
Cc1cc(Cl)c(S(=O)(=O)N2CCCCCC2)cc1OCC(N)=O,.,?,.,.
Cc1ccc(NC(=O)c2cccs2)cc1[N+](=O)[O-],14µM,?,?,.
CN(C)/C=N/C1=C(C#N)C(c2cccs2)c2ccc3ccccc3c2O1 (stereo not given),8.9µM,?,?,?
COc1cc(NC(=O)c2ccc([N+](=O)[O-])o2)ccc1NC(=O)c1cccs1,11µM,.,.,23µM
COc1ccc(F)cc1CN1CCN(CC(=O)Nc2ccccc2C(=O)NC2CC2)CC1,.,10µM,.,.
CC1CCCCN1C(=O)CSc1nnc2c(n1)[nH]c1ccc(F)cc12 (stereo not given),.,.,?,.
O=C(CSc1nnc(-c2cccnc2)o1)c1cc2ccccc2oc1=O,7.1µM,.,/,.
Cc1ccc(NC(=O)c2ccco2)c([N+](=O)[O-])c1,11µM,?,.,.
COCCn1c(C)cc(C(=O)COc2nc3ccccc3nc2C)c1C,.,23µM,?,.
CCC(=O)Nc1nc(-c2ccc3c(c2)CC(C)N3S(C)(=O)=O)cs1 (stereo not given),.,?,.,.
CCN(C)C1CN(Cc2cn(Cc3cccc(Cl)c3)nn2)S(=O)(=O)C1 (stereo not given),.,/,/,/
COc1ccc(/C=C/C(=O)NC(=S)NNC(=O)c2cnccn2)cc1,.,?,?,?
CCC(=O)NC(c1ccc([N+](=O)[O-])cc1)c1c(O)ccc2ccccc12 (stereo not given),.,.,16.4µM,?
SMILES,Nrf2 ARE act,ELG1 DNA repair,Nrf2 inh,A549 tox
Oc1ccccc1C1NN=C(c2ccccc2)S1 (stereo not given),7.08µM,?,?,.
COCCN(C(=O)c1cccc(N2C(=O)CCC2=O)c1)c1nc(-c2ccc([N+](=O)[O-])cc2)cs1,.,5.8µM,?,?
OC1CCCC1,.,.,.,.
CCCOc1ccccc1C1CC(=O)NC(C)=C1C(=O)OCC(C)C (stereo not given),.,.,/,.
CCOc1ccc(CN2C(=O)c3ccccc3Sc3ccc(C(=O)N4CCN(C)CC4)cc32)cc1,.,/,.,.
Cc1ccc2[nH]c(=O)c(CN(CCCO)S(=O)(=O)c3cccc4nsnc34)cc2c1,.,?,.,.
O=C(CSc1ccc2c(c1)OCCO2)Nc1ccccc1,.,/,/,/
CCOc1ccc(Br)cc1C(=O)N/N=C/c1ccccn1,.,11.6µM,?,.
